Source: PubChem BioAssay
Active and inactive are the calls of the source.

How the values were obtained:
Albumin (Bos taurus) = Albumin (Bos taurus) (UniProt P02769); assay: compounds binding labelled BSA control protein – biochemical, small-molecule microarray, Alexa647 label, 635/667 nm fluorescence, artefact control for SMM control protein annotation, profiling panel (AID 1118); conditions: BSA-A647 binding, fluorescence 635 nm, higher = more signal;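 further: score merges 667 nm emission intensity and signal-to-noise per printed compound spot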
[1] = probe aXIP binding to arrayed compounds – biochemical, NeuroSMM set, 635/667 nm fluorescence, primary screen (AID 1119); conditions: small-molecule microarray, higher = more signal, called active from +8 up or from −8 down;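 further: probe is the protein aXip251-270 applied at 1 µg/mL to compound-printed slides; binding of probe to printed compounds measured as 667 nm fluorescence plus signal to noise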
[2] = probe aNOTCH3 binding on compound microarray – biochemical, small-molecule microarray, 635/667 nm fluorescence, primary screen (AID 1120); conditions: higher = more signal;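 further: probe is a biotin-tagged antibody raised against NOTCH3 rather than NOTCH3 protein; score merges spot fluorescence near 667 nm with spot signal to noise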
[3] = probe aNOTCH2 binding on compound microarray – biochemical, small-molecule microarray, 635/667 nm fluorescence, primary screen (AID 1121); conditions: higher = more signal;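 further: score merges feature fluorescence read at 667 nm with its signal to noise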
[4] = molecular target: Carbonic anhydrase 2 (Homo sapiens) (UniProt P00918); assay: compounds binding carbonic anhydrase 2 – biochemical, small-molecule microarray, Alexa647-labelled CAII, profiling panel (AID 1122); conditions: CAII-A647 binding fluorescence, higher = more signal
[5] = COS7 lysate on small-molecule microarray, probe aHis, 635 nm (AID 1123); conditions: COS7 cell lysate, fluorescence, higher = more signal;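 further: z-score combines 667nm fluorescence intensity with signal-to-noise per printed compound spot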
[6] = probe aLAP1 signal on lysate-treated microarray – cell lysate, small-molecule microarray, COS7 lysate, primary screen (AID 1124); conditions: probe aLAP1, fluorescence, higher = more signal;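 further: lysate comes from COS7 cells expressing LAP1 and is applied at 0.3 µg/mL; score merges spot fluorescence near 667 nm with signal-to-noise over triplicate slides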
Sam68 (KHDRBS1) = assay: compounds binding KHDRBS1 protein – biochemical, small-molecule microarray, 635 nm fluorescence, primary screen (AID 1125); conditions: higher = more signal;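 further: score merges 667 nm channel intensity with signal to noise over triplicate slides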
[7] = tested on: Chordin-like protein 2 (CHRDL2); assay: compounds binding chordin-like 2 – biochemical, small-molecule microarray, 635 nm fluorescence, primary screen (AID 1126); conditions: fluorescence 635 nm, higher = more signal;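 further: printed compound slides probed with Chrdl2 protein at 4 µg/mL for 1 h at 4 C; score merges 667 nm emission intensity with signal to noise over three replicate slides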
[8] = molecular target: Concanavalin-A (Canavalia ensiformis) (UniProt P02866); assay: compounds binding concanavalin A lectin – biochemical, small-molecule microarray, Alexa647 label, 635 nm, artefact control for SMM control protein annotation, primary screen (AID 1127); conditions: ConA-A647 binding fluorescence, higher = more signal;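 further: z combines 667 nm emission intensity with signal-to-noise across three replicate slides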
Chain of Concanavalin-A (Canavalia ensiformis) (P02866 whole entry, looked up): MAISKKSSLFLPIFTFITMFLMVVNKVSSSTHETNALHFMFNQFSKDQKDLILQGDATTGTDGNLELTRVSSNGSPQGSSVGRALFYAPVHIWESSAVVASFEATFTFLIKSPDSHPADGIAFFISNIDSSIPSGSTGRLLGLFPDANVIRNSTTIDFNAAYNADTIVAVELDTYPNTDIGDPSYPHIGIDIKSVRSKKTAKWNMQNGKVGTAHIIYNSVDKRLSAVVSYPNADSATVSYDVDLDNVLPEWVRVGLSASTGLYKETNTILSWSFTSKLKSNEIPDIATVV

Chain of Albumin (Bos taurus) (P02769 whole entry, looked up): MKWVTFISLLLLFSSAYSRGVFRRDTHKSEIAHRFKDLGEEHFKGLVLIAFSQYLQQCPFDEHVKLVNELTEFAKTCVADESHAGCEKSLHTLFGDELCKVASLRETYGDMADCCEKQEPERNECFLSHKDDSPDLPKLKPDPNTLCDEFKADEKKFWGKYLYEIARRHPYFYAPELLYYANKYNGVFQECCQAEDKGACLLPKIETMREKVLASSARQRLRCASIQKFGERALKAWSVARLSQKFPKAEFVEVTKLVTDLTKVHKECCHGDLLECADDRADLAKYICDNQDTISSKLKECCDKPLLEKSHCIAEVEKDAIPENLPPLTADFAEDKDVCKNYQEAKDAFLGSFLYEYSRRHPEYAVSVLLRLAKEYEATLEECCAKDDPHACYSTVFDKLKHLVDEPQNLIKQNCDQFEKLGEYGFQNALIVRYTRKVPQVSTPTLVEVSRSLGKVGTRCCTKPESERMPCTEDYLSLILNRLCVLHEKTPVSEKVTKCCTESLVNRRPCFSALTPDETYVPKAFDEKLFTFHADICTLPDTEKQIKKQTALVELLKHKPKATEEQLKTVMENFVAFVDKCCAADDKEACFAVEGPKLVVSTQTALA

| Structure (SMILES) | composite z-score (Albumin (Bos taurus)) | composite Z-score [1] | composite z-score [2] | composite z-score [3] | composite z-score [4] | composite z-score [5] | composite z-score [6] | composite z-score (Sam68 (KHDRBS1)) | composite z-score [7] | composite z-score [8] |
| --- | --- | --- | --- | --- | --- | --- | --- | --- | --- | --- |
| C=CCC(OC(C)=O)[C@@H]1[C@@H](N(Cc2cccc3ccccc23)C(=O)Cc2ccc(F)cc2)c2cc(OCCCO)ccc2N1C(=O)Cc1ccc2ccccc2c1 (stereo not given in full) | 0.0257 | -0.227 (inactive) | -0.0881 | -0.0194 | -0.117 | 0.293 | -0.27 | -0.146 | -0.214 | -1.5 |
| O=C(NCc1ccccc1)c1ccc(Br)cc1[N+](=O)[O-] | 0.311 | 0.047 (inactive) | 0.116 | -0.0488 | 0.727 | 0.35 | -0.209 | 0.604 | 0.446 | 0.899 |
| C[C@H]1COC(=O)[C@@H]2CCCN2C(=O)[C@@H](C)COC(=O)[C@@H]2CCCN2C1=O | -0.503 | -0.221 (inactive) | -0.241 | -0.108 | -0.525 | -0.99 | -0.111 | -1.02 | 0.296 | -0.0254 |
| NC(=O)[C@H]1[C@@H]2C(=O)O[C@@H](c3ccccc3)[C@@H](c3ccccc3)N2[C@@H](c2ccc(O)cc2)[C@]12C(=O)Nc1ccc(C#CCCO)cc12 | 0.0103 | 0.049 (inactive) | -0.125 | -0.0645 | 0.72 | -0.119 | 0.0482 | -1.09 | -0.92 | -1.78 |
| C#CCCCON=C1C[C@@H](O)[C@@H](O)[C@@H]2[C@@H]3C(=O)N(Cc4ccc5c(c4)OCO5)C(=O)[C@@H]3CC[C@@H]12 | 0.352 | -0.0164 (inactive) | 0.0225 | -0.148 | 0.227 | 0.537 | -0.0088 | 0.005 | 0.187 | 0.858 |
| [N-]=[N+]=Nc1ccccc1C[C@@]1(C(=O)N2CCOCC2)N=C(c2ccc(OCCCO)cc2)O[C@@H]1c1ccccc1N=[N+]=[N-] | 0.873 | 0.997 (inactive) | 0.121 | -0.0286 | 0.467 | 1.24 | 0.0649 | 1.33 | -0.338 | 1.1 |
| C=CCN1C(=O)[C@]2(O[C@H](CCn3cc(CCO)nn3)[C@@H]([Si](C)(C)c3ccc(OC)cc3)[C@@H]2C)c2cc(NC(=O)c3ccc(OC)cc3)ccc21 | 0.0645 | -0.624 (inactive) | 0.141 | -0.044 | 0.131 | 0.514 | -0.0812 | 1.3 | 0.782 | 1.08 |
| COC(=O)Cn1c(C(=O)N2CCCC2)cc2c1C[C@H]1CN(C(=O)c3ccccc3)[C@@](Cc3ccccc3)(C(=O)OC)[C@@H]21 | 1.06 | 0.0529 (inactive) | -0.0647 | 0.0292 | 0.752 | 1.99 | -0.263 | 0.185 | -1.13 | 0.831 |
| O=C1c2ccccc2[C@](Cc2ccccc2I)(C(=O)O)[C@H](c2ccc(CO)cc2)N1C1CCCCC1 | 0.823 | 0.222 (inactive) | 0.447 | -0.0708 | 0.739 | 3.57 | 0.589 | 1.3 | -0.423 | 1.21 |
| C[C@]1(C(=O)NCCN2CCOCC2)c2ccccc2C(=O)N(Cc2ccccc2)[C@H]1c1ccc(CO)cc1 | -0.0435 | -0.61 (inactive) | -0.257 | -0.154 | 0.733 | 0.652 | 0.389 | -0.791 | -0.479 | 0.657 |
| CCN1C(C)=C(C(=O)OC)[C@@H](c2ccccc2)N2C(=O)[C@](O)(C(=O)OC)[C@@H](c3ccccc3)C(C(C)=O)=C12 | -0.647 | 0.319 (inactive) | 0.641 | -0.0483 | 0.916 | -0.0995 | -0.141 | -0.0684 | 0.708 | -1.15 |
| Cc1ccc(S[C@]2(C(=O)O)CC(=O)N(Cc3ccccc3)[C@@H]2c2ccc(CO)cc2)cc1 | -0.0554 | 1.28 (inactive) | -0.0328 | -0.154 | 0.724 | 1.02 | 0.623 | 0.401 | -0.852 | -0.467 |
| CCCC=C(CCC)[C@@H](NS(=O)(=O)c1ccc(C(F)(F)F)cc1)c1ccc(-c2ccccc2)cc1 | 0.822 | -0.118 (inactive) | 0.305 | -0.0467 | 0.279 | 2.24 | 0.348 | 1.21 | -0.386 | 0.882 |
